Compound activity (PubChem BioAssay)
Shown is part of a subset that was picked to be rich in hits.
DT40 TDP1 no CPT = qHTS for Inhibitors of human tyrosyl-DNA phosphodiesterase 1 (TDP1): qHTS in cells in absence of CPT; DT40 Tdp1-/- hTDP1 cells, no CPT, ATP luminescence, 48 h; Potency, µM (highest dose often 46.2 µM), without a hit: at the top dose activity change, negative = growth inhibition, usual class: inhibitors; hit rate 15% among 420,000; AID 686978, 2013; note: potency is the fitted concentration of half-maximal effect; nearly all actives have a fitted effect of over 55% in size
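DT40 Tdp1-/-;hTDP1 cells, no CPT (DMSO vehicle only), 400 cells/well; compounds pin-transferred; ≥48 hr, 37 °C; CellTiter-Glo 30 min RT dark, luminescence read.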
DT40 TDP1 CPT = qHTS for Inhibitors of human tyrosyl-DNA phosphodiesterase 1 (TDP1): qHTS in cells in presence of CPT; hit rate 12% among 420,000; chicken DT40 Tdp1-/-;hTDP1 cells + 20 nM CPT, ATP luminescence, 48 h; Potency, µM (highest dose often 46.2 µM), for inactives: at the top dose activity change, negative = growth inhibition, hits mostly inhibitors; note: potency is the fitted concentration of half-maximal effect; nearly all actives have a fitted effect of over 55% in size
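Chicken DT40 Tdp1-/- cells complemented with human TDP1, 400 cells/well, exposed to compounds plus 20 nM camptothecin for at least 48 h at 37 C; viability read as ATP content by CellTiter-Glo luminescence.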
IL1B secr inh = qHTS for Inhibitors of Inflammasome Signaling: IL-1-beta AlphaLISA Primary Screen | THP-1 LPS/ATP IL-1B secretion, AlphaLISA, 16 h; active compounds read low | activity change, % at 57.5 µM | hit rate 4.7% among 360,000 | AID 743279, 2014; in the data active = activity change below about -50%; inconclusive = mostly about -30% to -49%
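Secreted IL-1B measured by AlphaLISA bead assay after 16 h compound exposure of THP-1 cells; compounds (final up to 57.5 uM) added 1 h before LPS (250 ng/mL) and ATP (1.25 mM) stimulation; lower signal means less secretion.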
HT1080NT lethal = qHTS for induction of synthetic lethality in tumor cells producing 2HG: qHTS for the HT-1080-NT fibrosarcoma cell line | HT-1080-NT fibrosarcoma viability, CellTiter-Glo ATP luminescence, 48 h | Potency, µM (top dose mostly 46.1 µM), without a hit: top-dose activity, negative = less viability, usual class: cytotoxic | hit rate 1.6% among 360,000 | AID 686970, 2013;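 note: NT is the 2HG producing partner of a matched IDH1 knockdown line; potency is the fitted concentration of half-maximal effect; 0% = DMSO-treated cells and -100% = media-only wells without cells; nearly all actives have a fitted effect of over 55% in size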
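Compounds were tested in concentration-response format on HT-1080-NT cells for 48 hours at 37 degrees C. Cell viability came from CellTiter-Glo luminescence; curves were classified by r2, response magnitude and activity.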
HT1080 IDH1KD tx = qHTS for induction of synthetic lethality in tumor cells producing 2HG: qHTS for the HT-1080-IDH1KD cell line; HT-1080 IDH1 knockdown viability, ATP luminescence, 48 h; hit rate 2% among 360,000; AID 686971, 2013; Potency, µM (top dose mostly 46.1 µM), inactives show at the top dose activity, negative = toxicity, hits mostly cytotoxic;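 note: potency is the fitted concentration of half-maximal effect; 0% = DMSO wells and -100% = cell-free medium wells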
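Knockdown cells (IDH1KD HT-1080) received compounds 2 h after plating at 750 cells/well and were kept 48 h at 37 °C in 5% FBS RPMI. A CellTiter-Glo luminescence read gave % activity for curve fitting.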
12-LOX inh = Primary qHTS assay for inhibitors of human arachidonate 12S-lipoxygenase (ALOX12): Round 2. Polyunsaturated fatty acid lipoxygenase ALOX12 (Homo sapiens), P18054. Potency, µM (doses to about 108 µM), for the others: top-dose activity change, negative = inhibition, hits mostly inhibitors. purified 12hLO, xylenol orange hydroperoxide absorbance. hit rate 1.1% among 580,000; note: potency is the fitted concentration of half-maximal effect
Target sequence (P18054 whole entry, looked up): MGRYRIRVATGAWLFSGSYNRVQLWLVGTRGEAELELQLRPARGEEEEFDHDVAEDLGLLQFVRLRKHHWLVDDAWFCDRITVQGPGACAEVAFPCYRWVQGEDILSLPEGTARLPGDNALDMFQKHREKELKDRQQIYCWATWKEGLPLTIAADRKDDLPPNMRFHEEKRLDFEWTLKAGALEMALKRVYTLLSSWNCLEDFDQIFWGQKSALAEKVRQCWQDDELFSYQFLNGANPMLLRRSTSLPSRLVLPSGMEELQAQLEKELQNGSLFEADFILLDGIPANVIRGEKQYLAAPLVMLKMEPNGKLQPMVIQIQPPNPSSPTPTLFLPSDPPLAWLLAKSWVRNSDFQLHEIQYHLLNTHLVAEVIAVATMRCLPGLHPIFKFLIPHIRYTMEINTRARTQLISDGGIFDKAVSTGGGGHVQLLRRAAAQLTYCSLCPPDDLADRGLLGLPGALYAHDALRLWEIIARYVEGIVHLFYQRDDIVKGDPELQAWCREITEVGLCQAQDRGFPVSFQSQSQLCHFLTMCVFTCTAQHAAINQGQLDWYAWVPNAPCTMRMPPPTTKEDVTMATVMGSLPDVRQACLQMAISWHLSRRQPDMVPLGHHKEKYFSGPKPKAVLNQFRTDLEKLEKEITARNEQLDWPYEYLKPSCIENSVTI
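Hydroperoxide product was detected by ferrous iron/xylenol orange as the 573 to 405 nm absorbance ratio. Arachidonic acid at 40 uM (final) was turned over for 30 min at room temperature by 150 nM human 12hLO, pH 7.0 Hepes buffer, after 15 min compound preincubation.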
* marks the source's active call; other numbers are inactive results; ? = inconclusive; nt = no result given. Unless noted, calls come from the whole dose curve; as a rule, active = well fitted curve in the direction sought with a large enough effect; inconclusive = small, poorly fitted or top-dose-only effect, or another doubt; inactive = no such curve, though single readings can be large; an effect the other way counts as inactive or inconclusive. Unless noted, % is set by controls: 0 for no effect and ±100 for the full control effect.

SMILES	DT40 TDP1 no CPT	DT40 TDP1 CPT	IL1B secr inh	HT1080NT lethal	HT1080 IDH1KD tx	12-LOX inh
N#Cc1cccc(-c2csc(C(O)(c3ccccc3)C(F)(F)F)n2)c1 (stereo not drawn)	?	?	3.8	?	16.4µM*	?
Cc1nc(C)c(-c2ccc(SCC(=O)Nc3ccc(F)c(F)c3)nn2)s1	9.2µM*	13µM*	nt	nt	nt	-17.3%
O=C(C[C@H]1C/C=C\C[C@H](NC(=O)OCC2c3ccccc3-c3ccccc32)C(=O)OC[C@H](Cc2ccccc2)NC1=O)N[C@H](CO)Cc1ccccc1	5.17µM*	5.17µM*	7.6	?	?	?
C=CCN1CCN(C(c2cccc(OC)c2OC)c2nnnn2CCC(C)C)CC1 (stereo not drawn)	23.1µM*	25.9µM*	6.1	8.3%	4.2%	-15.5%
COc1ccc(CNC(=O)C2=C(c3ccccc3)c3cc(Cl)ccc3S(=O)(=O)N2C)cc1	nt	nt	nt	nt	nt	-0.8%
O=C(NC1CCCCCCC1)c1cc(C(F)(F)F)cc(C(F)(F)F)c1	nt	nt	nt	nt	nt	0.6%
CC(=O)N1CCC(CC(=O)NCCc2ncc(C)n2C(C)C)CC1	nt	nt	nt	nt	nt	5.8%
Cc1ccc(N=Nc2c(C)[nH]n(C(N)=S)c2=O)cc1C	1.64µM*	1.84µM*	10.4	-2.4%	0.5%	-16.2%
CCC1CCCCN1C(=O)c1c[nH]c2ccc(S(=O)(=O)Nc3cccc(OC)c3)cc2c1=O (stereo not drawn)	13.7%	-3.3%	nt	nt	nt	?
Cc1nc2cc(-c3cccc(F)c3)nn2c(C)c1CCC(=O)NC(C)c1ccc2c(c1)OCCO2 (stereo not drawn)	?	16.4µM*	-7.3	-17.1%	1.3%	-6.7%
Cc1ccc(C(=O)N/C(=C/c2cn(-c3ccccc3)nc2-c2ccccc2)C(=O)O)cc1	6.6%	7.4%	-15.3	-0.4%	-0.6%	1.7%
COc1ccc(/C=N\NC(=O)C2C(=O)NCC2c2ccccc2)cc1O (stereo not drawn)	16.4µM*	7.31µM*	0.0	11.1%	12.4%	-21.1%
Cc1cc2nc(C(C)(C)C)c(Cc3ccsc3)n2c(C)c1Br	?	?	68.6	29.1µM*	?	?
CCC(=O)N1CCN(c2ccc(NC(=O)COc3ccc(CC)cc3)cc2)CC1	20.6µM*	-18.8%	-9.1	-17.9%	2.7%	-3.0%
CCCCc1ccc(S(=O)(=O)NC2CCS(=O)(=O)C2)cc1 (stereo not drawn)	20.6µM*	20.6µM*	4.8	?	-15.5%	-28.3%
COc1ccc(-c2c(C(=O)O)sc3c2NC(=O)CC32C(=O)N(C)c3ccc(C(C)C)cc32)cc1 (stereo not drawn)	nt	nt	nt	nt	nt	31.8%
CC(C)CCOC(=O)/C(=C/c1ccco1)NC(=O)/C=C/c1ccccc1	-5.4%	2.5%	-17.4	5.7%	5.6%	39.8µM*
C=CCN1C(=O)C(CC(=O)Nc2ccccc2)S/C1=N/c1nccs1 (stereo not drawn)	-12.4%	-8.8%	-1.7	1.9%	-2.2%	0.0%
COc1ccc(C)cc1-n1c(SCC(=O)Nc2ccc(C(N)=O)cc2)nc2ccccc2c1=O	nt	nt	nt	nt	nt	-7.0%
CC(O)CNCCCOc1cccc(Oc2ccccc2)c1 (stereo not drawn)	16.4µM*	16.4µM*	-55.6*	-0.7%	?	?
Cc1ccccc1C(=O)N1C(C(=O)NC(C)C)COC12CCN(C(=O)c1ccc(Cl)cc1)CC2 (stereo not drawn)	nt	nt	nt	nt	nt	49.2%
Cc1cccc(-c2nc(CSCC(=O)N3CCN(c4ccccn4)CC3)c(C)o2)c1	?	20.6µM*	-59.4*	-15.0%	?	-9.8%
